A selection: hits, their analogues and other compounds. The true share with any hit is near 6%.
Tau fluor cs – counter-screen for tau fibril formation inhibitors | tau K18 P301L Alexa594 fluorescence, heparin fibrillization | AID 1463 | hit rate 0.93% among 280,000 | Potency, µM (highest dose often 57.7 µM), for inactives: at the top dose activity change, negative = decrease; further: nearly all actives have a fitted effect of over 55% in size
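Human tau K18 P301L (15 uM unlabeled, 0.24 uM Alexa 594-labeled) in 100 mM sodium acetate pH 7 with 20 uM heparin, 6 hr at 37 C. ThT 30 uM added, 1 hr ambient; Alexa 594 FP and total fluorescence read at 555/632 nm.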
Tau fibril ThT – tau fibrillization inhibition (ThT binding) | recombinant tau K18 P301L (four-repeat tau fragment), heparin-induced fibrillization, ThT fluorescence | Potency, µM (top dose mostly 57.4 µM), for the others: top-dose activity, negative = inhibition, most hits filed as inhibitors | hit rate 2.1% among 270,000; further: nearly all actives have a fitted effect of over 55% in size
Target sequence (P10636 561-689 P618L limits assumed): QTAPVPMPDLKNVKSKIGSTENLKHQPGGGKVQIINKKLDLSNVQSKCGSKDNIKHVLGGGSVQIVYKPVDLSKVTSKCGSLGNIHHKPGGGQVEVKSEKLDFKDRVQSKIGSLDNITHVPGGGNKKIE
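Recombinant human tau K18 fragment […] carrying P301L, 15 uM unlabeled plus 0.24 uM Alexa 594-labeled, was fibrillized with 20 uM heparin in 100 mM sodium acetate pH 7 for 6 hr at 37 C; 30 uM ThT fluorescence read after 1 hr.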
Sfp inh – Sfp phosphopantetheinyl transferase inhibition; Potency, µM, inactives show largest response in the series, negative = inhibition, hits mostly inhibitors; hit rate 3.5% among 310,000; AID 1490; Biochemical Sfp PPTase activity, qHTS; Q9F4F7;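 further: the enzyme is Sfp with the accession as filed and its product quenches rhodamine fluorescence; 0% = enzyme reaction without inhibitor and -100% = no enzyme wells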
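Fluorescence-quenching assay with 15 nM Sfp, 5 uM rhodamine-CoA and 12.5 uM BHQ-2-labelled ybbR peptide in pH 7.6 Hepes/MgCl2 buffer. Enzyme was pre-incubated with compound for 15 min at room temperature. Rate was taken from the 30-min fluorescence change (525/598 nm).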
VDR inh – vitamin D3 receptor (human) inhibition. VDR-SRC2-3 peptide fluorescence polarization, 2 h. Potency, µM, for the others: max response, negative = inhibition, hits mostly inhibitors. hit rate 0.93% among 400,000
Target sequence (P11473 whole entry, looked up): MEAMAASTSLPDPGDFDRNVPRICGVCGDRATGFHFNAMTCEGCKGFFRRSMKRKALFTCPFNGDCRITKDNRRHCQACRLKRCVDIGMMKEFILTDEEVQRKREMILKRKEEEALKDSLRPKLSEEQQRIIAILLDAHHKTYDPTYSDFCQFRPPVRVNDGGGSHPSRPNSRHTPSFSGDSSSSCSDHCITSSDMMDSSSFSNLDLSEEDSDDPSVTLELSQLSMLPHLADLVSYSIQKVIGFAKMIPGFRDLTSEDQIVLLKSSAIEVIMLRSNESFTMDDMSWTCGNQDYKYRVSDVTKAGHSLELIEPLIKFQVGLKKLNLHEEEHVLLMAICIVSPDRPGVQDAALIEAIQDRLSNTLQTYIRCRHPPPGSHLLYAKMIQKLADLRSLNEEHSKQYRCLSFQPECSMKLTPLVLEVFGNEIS
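After 23 nl compound addition and a short centrifugation, plates sat for 2 hours at ambient temperature; polarization of fluorescence then indicated loss of VDR binding to peptide SRC2-3.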
PLK1 PBD block – inhibitors of human PLK1 polo-box domain binding | P53350 | Plk1 PBD binding of FITC phosphopeptide, fluorescence polarization | Potency, µM, for inactives: max response, negative = inhibition, usual class: inhibitors | hit rate 2.8% among 360,000; further: series mostly up to about 57 µM; nearly all actives have a fitted effect of over 65% in size
Tau fibril FP – tau fibrillization inhibition (FP); P10636; K18 P301L tau heparin fibrillization, Alexa594 FP, 6 h; Potency, µM (series often up to 57.7 µM), for the others: at the top dose activity, negative = inhibition, usual class: inhibitors; hit rate 0.39% among 280,000; further: nearly all actives have a fitted effect of over 55% in size
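Quantitative HTS format: compounds meet 15 uM recombinant K18 P301L tau and Alexa 594-tau tracer in 100 mM sodium acetate pH 7; 20 uM heparin triggers fibrillization at 37 C over 6 hr; FP gives the signal.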
Active calls of the source: *; u = inconclusive; x = not tested or not shown; [ ] = remark or other dose. The call rests on the fitted dose curve; in most records, active means well fitted curve in the direction sought with a large enough effect; inconclusive means small, poorly fitted or top-dose-only effect, or another doubt; inactive means no such curve, though single readings can be large; an effect the other way counts as inactive or inconclusive. Unless noted, on the % scale 0 is the no-effect control and ±100 the full control effect; potency means the concentration at half of the fitted maximal effect.

SMILES	Tau fluor cs	Tau fibril ThT	Sfp inh	VDR inh	PLK1 PBD block	Tau fibril FP
COc1cccc(OC)c1C(=O)Nc1ccccc1Sc1ccccc1	x	x	x	-7%	3%	x
Cn1cc(P(=S)(N2CCOCC2)N2CCOCC2)cc1P(=O)(N1CCOCC1)N1CCOCC1	4%	2%	50µM*	u	13µM*	-5%
Cc1ccc2[nH]c(=O)c(C(c3nnnn3C3CCCC3)N3CCCc4ccccc43)cc2c1 (stereo not drawn)	-27%	u	8.9µM*	-10%	-4%	11%
Cc1cc(/C([O-])=C(/C(=S)Nc2ccccc2)[n+]2ccccc2)c(C)n1-c1ccccc1	-18%	u	-10%	-10%	-10%	-4%
COc1cc2oc(=O)c(CC(=O)N3CCCCC3)c(C)c2cc1OC	-17%	-12%	x	8%	x	-2%
Cc1ccc(-n2c(=O)c3ccc(C(=O)NCc4ccccc4Cl)cc3n(Cc3cccc(F)c3)c2=O)cc1	-6%	9%	x	-2%	x	-15%
COC(=O)c1[nH]c2cc(C)ccc2c1NC(=O)CN1CCOCC1	-8%	-8%	24%	-11%	-13%	4%
COc1ccc(-[n+]2c(C)cc(/C=C3\Sc4ccccc4N3C)cc2C)cc1	-12%	u	20µM*	-10%	17%	0%
CCOc1ccccc1N(CC(=O)NCCSCc1ccco1)S(=O)(=O)c1ccccc1	x	x	-26%	-20%	-10%	x
C(=C\c1ccccc1)/C=N/Nc1nncc(-c2ccccc2)n1	-7%	u	8%	x	x	-3%
Cc1[nH]c(C)c(S(=O)(=O)Nc2ccccc2Cl)c1C(=O)N1CCCC1	x	x	19%	-5%	-19%	x
S=C(c1ccc(-c2cccc(Cl)c2)o1)N1CCOCC1	u	16µM*	20µM*	u	19µM*	-11%
O=C(N/N=C/c1ccncc1)C12CC3CC(CC(C3)C1)C2	-4%	-2%	17%	-15%	38µM*	-1%
CCCC(=O)N1CCC1(C)C(=O)Nc1ccc2nccnc2c1 (stereo not drawn)	x	x	x	x	-6%	x
COc1ccc(S(=O)(=O)N2CCOCC2)cc1NC(=O)CCOc1ccc(C(C)(C)C)cc1	x	x	x	4%	-2%	x
CCCC1OC2CC3C4CCC5=CC(=O)C=CC5(C)C4C(O)CC3(C)[C@]2(C(=O)CO)O1 (stereo partly drawn)	5%	3%	11%	-7%	x	10%
Cc1nn(C)c(C)c1S(=O)(=O)N(CC(=O)NCCc1ccc(Cl)cc1)c1ccc(C(C)C)cc1	-7%	-5%	x	-1%	x	1%
O=C(Nc1cccc(C(F)(F)F)c1)c1cc2nc(-c3ccccc3)cc(C(F)(F)F)n2n1	-9%	-7%	x	-21%	x	-8%
COc1ccccc1Nc1nc(-c2sc(NC(=O)C(C)(C)C)nc2C)cs1	u	u	-14%	8%	-18%	12%
Cc1ccc(CNC(=O)C2CCN(c3nc4ccccc4n(C)c3=O)CC2)cc1	-8%	-4%	x	8%	x	-5%
COc1ccc(NC(=O)c2nc(SCc3ccc(F)cc3)ncc2Cl)cc1	-21%	1%	x	5%	x	-10%
CCc1ccccc1NC(=O)c1nnn(CC(=O)Nc2cccc(C)c2)c1N	-20%	-15%	9%	-1%	-8%	-13%
COc1ccc(C(=O)N2CCN(Cc3ccccc3[N+](=O)[O-])CC2)cc1	x	x	-26%	0%	-5%	x
CCOC(=O)C(C(=O)OCC)C(Nc1ccc(Br)cc1)c1ccccc1 (stereo not drawn)	11%	u	-4%	79µM*	-7%	11%
CN(C)c1ccc(C=c2c3ccccc3n3c2c2ccccc2[n+]3C)cc1	x	x	x	-93%	24µM*	x
SMILES	Tau fluor cs	Tau fibril ThT	Sfp inh	VDR inh	PLK1 PBD block	Tau fibril FP
COc1ccc2[nH]c3c(NCCC4=CCCCC4)ncnc3c2c1	7.9µM*[quencher]	u	-16%	4%	6%	u
S=c1[nH]c2cc(Cl)ccc2s1	-4%	-9%	-6%	-4%	1.9µM*	-2%
Cc1cccc(Cc2c(C)nc3nc(SCC(=O)NCc4ccco4)nn3c2C)c1	-4%	-16%	45µM*	-5%	-5%	-5%
C=CCn1c(C)cc(C2=NNC(=NCc3ccccc3)SC2)c1C	u	u	-5%	-3%	-10%	4%
N#Cc1cc2c(nc1SCc1cccnc1)CCCCC2	-4%	-13%	79µM*	-12%	-6%	7%
COc1cc(/C=N/N(C)c2ccccc2)ccc1O	u	13µM*	-9%	-18%	-10%	10%
CC(=O)NC1C(OCc2ccccc2)OC(CO)C(OC(C)=O)C1OC(C)=O (stereo not drawn)	-1%	0%	17%	-7%	-4%	2%
COc1ccc(Cl)cc1NC(=O)C/C(C)=N/NC(=O)CC#N	-18%	-19%	-9%	-21%	27µM*	-10%
Nc1nc(O)c(N=Nc2ccc(S(N)(=O)=O)cc2)c(=O)[nH]1	x	x	-7%	-13%	0%	x
CC1=C(C(=O)Nc2ccccc2)C(c2ccncc2)C(C#N)=C(SCC(=O)NC(C)C)N1 (stereo not drawn)	-10%	-6%	u	-9%	-5%	-4%
CNCCCNC(=O)c1ccc(/C=N/O)nc1	-3%	-9%	79µM*	17%	-13%	-6%
O=C(Nc1ccon1)c1ccc(N2CCCCC2)c([N+](=O)[O-])c1	-16%	u	12%	-15%	u	-2%
NS(=O)(=O)c1ccc(NC(=S)N2CCN(C(=O)C3CCCO3)CC2)cc1 (stereo not drawn)	x	x	-18%	u	11µM*	x
O=C(O)c1ccccc1-c1ccccc1C(=O)Nc1ccc(-c2nc3cc(Cl)ccc3o2)cc1	-19%	u	7%	-27%	21µM*	-14%
Cc1c(/C=N/Nc2nc3ccccc3[nH]2)c2ccccc2n1C	14µM*[quencher]	x	u	5%	-8%	18%
CCCOc1ccccc1C1C(C(=O)Nc2ccccc2)=C(C)Nc2nnnn21 (stereo not drawn)	-23%	-9%	x	12%	x	-2%

Compound activity as filed in PubChem.
